Over roughly 35,000 sequences, “fluorescence intensity (a.u.)” has its median near 10,000; the highest 2% begin near 52,000. The list comes from a sample in which the highest values are over-represented; it also holds similar and randomly drawn sequences.
What follows are sequences tested against T1, OsWOX13 (Oryza sativa, UniProt Q5QMM3 1-267) (assay: protein-binding microarray (RPBM); PBS, 2% BSA, 51.3 ng/ul salmon testes DNA, 50 uM zinc acetate, 200 nM TF, 25 C, 1 h; high values mean tight binding). Conditions: protein: recombinant; tags: N-terminal polyhistidine and DsRed monomer fusion (pET32a); label: CyDye5-dUTP incorporated in the synthesized complementary strand; 3' TTTTT single-stranded linker to array surface; dsDNA, one strand shown.
T1 sequence: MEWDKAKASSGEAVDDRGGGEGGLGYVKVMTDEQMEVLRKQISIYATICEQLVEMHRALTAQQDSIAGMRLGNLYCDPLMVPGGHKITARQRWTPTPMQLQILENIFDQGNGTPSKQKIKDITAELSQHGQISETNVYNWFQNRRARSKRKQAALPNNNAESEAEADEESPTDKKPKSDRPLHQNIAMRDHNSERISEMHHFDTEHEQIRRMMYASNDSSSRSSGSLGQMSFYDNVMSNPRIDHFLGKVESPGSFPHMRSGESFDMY
Outline: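 The binding signal is fluorescence intensity per array feature (arbitrary units). Readings came from an Axon 4000B scanner after a washed, 2% BSA-blocked, double-stranded custom Agilent array had been incubated for 1 h at 25 °C with 200 nM protein and 50 µM zinc acetate. The protein was a Ni–NTA-purified transcription factor fused N-terminally to polyhistidine and DsRed, expressed in E. coli BL21-CodonPlus.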
“GCCTGATTATCCATTGTTCATCCTGCCATATTGATTTCAGCGGAGTCACCTAGTGCAG” was tested, and the binding signal was 30300 fluorescence intensity (a.u.). “ACATTCATATTGATGTTAATGATTCTAGACATATATATCTCGGAGTCACCTAGTGCAG” was tested, and the binding signal was 4710 fluorescence intensity (a.u.). With “GTTATGATTAATTGCGCCATTAGGATATTAATTAATCTGGCGGAGTCACCTAGTGCAG” the binding signal was 54500 fluorescence intensity (a.u.). For “CATAATTAGCGGTTGATTACTGTAGCATCACTGTAACAAACGGAGTCACCTAGTGCAG”, the binding signal was 29600 fluorescence intensity (a.u.). In the case of “CTAGACATATATATTTATCTAGATTCATTAACATCCATATCGGAGTCACCTAGTGCAG”, the binding signal is reported as 5320 fluorescence intensity (a.u.). In the case of “CGTAAACAAATAGGTCCAACATAATTTAACCTTCATAGAGCGGAGTCACCTAGTGCAG”, the binding signal is reported as 5570 fluorescence intensity (a.u.). In the case of “AGACGCATCTCCTCAATCATGCATCAACGTGCGTCATCTGCGGAGTCACCTAGTGCAG”, the binding signal is reported as 3790 fluorescence intensity (a.u.). For “GTTGCATATCAATCATCAAGAATCTCTTCAGAAAGAGGAGCGGAGTCACCTAGTGCAG”, the binding signal was 14000 fluorescence intensity (a.u.). For “GTTAAATTTAAACTTGTATATTTGTGAAGTGATACATCACCGGAGTCACCTAGTGCAG”, the binding signal was 17300 fluorescence intensity (a.u.). For “ACACAACTTGTTAATTTGACCTGTAGCCCCATCATGTACACGGAGTCACCTAGTGCAG”, the binding signal was 3150 fluorescence intensity (a.u.). In the case of “ATTCATGAATATATGAAACCTGATTGCAAATGTGCAAATCCGGAGTCACCTAGTGCAG”, the binding signal is reported as 4970 fluorescence intensity (a.u.). With “TTGTAATTGATTGTGGCCCATCAACTATTGCCATCACTGGCGGAGTCACCTAGTGCAG” the binding signal was 64900 fluorescence intensity (a.u.). With “TGCCTAATTGTTGCCATTGATTTGTTAGCCACACCTTTGGCGGAGTCACCTAGTGCAG” the binding signal was 40300 fluorescence intensity (a.u.). For “GCAAAATTGGTTTCATCAACTATTGAGTGGGTGTGCACTGCGGAGTCACCTAGTGCAG”, the binding signal was 9640 fluorescence intensity (a.u.). With “ATATTGATTGCATAAAGAAAGTTCGGTCCTGTTCACTTTGCGGAGTCACCTAGTGCAG” the binding signal was 39900 fluorescence intensity (a.u.). With “TGTTAGACTATGCCATCAATTGTAATTGTTGGTTCTGATGCGGAGTCACCTAGTGCAG” the binding signal was 4250 fluorescence intensity (a.u.). In the case of “TTTGATTGATGGCCATAAGTTGCCACACTTTGCCACACTTCGGAGTCACCTAGTGCAG”, the binding signal is reported as 53800 fluorescence intensity (a.u.). For “TCAAATAATTAGAAGGGGTGAGACTTCGAATCCAAGTCGTCGGAGTCACCTAGTGCAG”, the binding signal was 14400 fluorescence intensity (a.u.). “TAATTATTGAACACACTAATTAAGTATTACGATGCACCTCCGGAGTCACCTAGTGCAG” was tested, and the binding signal was 6340 fluorescence intensity (a.u.). With “ACAATTGAATGATTGATTGCAGCTCAAGCTTCAATCCGCACGGAGTCACCTAGTGCAG” the binding signal was 63900 fluorescence intensity (a.u.). In the case of “TAATCTTGAATTATTGATTTATTTATGGCTTCAGCTTTCACGGAGTCACCTAGTGCAG”, the binding signal is reported as 7480 fluorescence intensity (a.u.). With “TAGATAGATAGAATTGAATGGTGACCTCAGCTCCAGCTTCCGGAGTCACCTAGTGCAG” the binding signal was 16200 fluorescence intensity (a.u.). For “TGTGAATGTTGTGATTGAGGTGGTATCAGTATCATATCCGCGGAGTCACCTAGTGCAG”, the binding signal was 27000 fluorescence intensity (a.u.). With “AGAGGATTGATGAATGCAGCTGCAAGCACAGCACGCAGTACGGAGTCACCTAGTGCAG” the binding signal was 13600 fluorescence intensity (a.u.). In the case of “GGTGAATTGAATGGTTGATTGCCTATCTCATCTTCCGCAGCGGAGTCACCTAGTGCAG”, the binding signal is reported as 64100 fluorescence intensity (a.u.). With “TCTCTTACTCTTGTTGATTGACACCGGTCATCAGTAGTTCCGGAGTCACCTAGTGCAG” the binding signal was 43200 fluorescence intensity (a.u.). In the case of “CAAAATTAACTTGCGCGCCACTCTGCCTCTCAACCCTTCACGGAGTCACCTAGTGCAG”, the binding signal is reported as 8740 fluorescence intensity (a.u.). For “AACAATTGACAAACTGATTCTGCTCGCCTCTGTCCCCTTTCGGAGTCACCTAGTGCAG”, the binding signal was 46800 fluorescence intensity (a.u.). “ATATATATATATATATATATACATACATATACACACACACCGGAGTCACCTAGTGCAG” was tested, and the binding signal was 7300 fluorescence intensity (a.u.). In the case of “TTGATTGGGTCTGTGGTGGAACAGGACGATCATACATCACCGGAGTCACCTAGTGCAG”, the binding signal is reported as 21000 fluorescence intensity (a.u.). For “GAGCTCAGCTTGCAGGGAGCTTGGGTGTGTGATCATACACCGGAGTCACCTAGTGCAG”, the binding signal was 63900 fluorescence intensity (a.u.). With “AGTTAATAACAAGAAATTATTCATTTAAATTTAGGGCAAACGGAGTCACCTAGTGCAG” the binding signal was 9460 fluorescence intensity (a.u.). With “CTTAATAACTTTCTCGGATTTAATGTGTGACTCACCATTCCGGAGTCACCTAGTGCAG” the binding signal was 3340 fluorescence intensity (a.u.). With “GATGTGACTGAAAAGTTGTATGTGTATGACAGGTTGATGTCGGAGTCACCTAGTGCAG” the binding signal was 8260 fluorescence intensity (a.u.). With “GAAATTGAAGATGATGTGACTGAAAAGTTGTGTATATGACCGGAGTCACCTAGTGCAG” the binding signal was 17200 fluorescence intensity (a.u.). With “GTTGAATGTTTTGTATGATTTGAACCTGAAAACTGCATGACGGAGTCACCTAGTGCAG” the binding signal was 7380 fluorescence intensity (a.u.). For “GGTTGCTGATTGTATCCTTTACTACTAGATCTTGACTGAGCGGAGTCACCTAGTGCAG”, the binding signal was 16300 fluorescence intensity (a.u.). In the case of “GATGTGATTGAAAGTTTGTGTGTGTATGACAGTTTGATGTCGGAGTCACCTAGTGCAG”, the binding signal is reported as 61700 fluorescence intensity (a.u.). In the case of “ATGATTGAATGAATGAAACCCTAGTTTGTTTTGATTTGTACGGAGTCACCTAGTGCAG”, the binding signal is reported as 54400 fluorescence intensity (a.u.). With “GTGATTGACTGATTGTGTGATTGTGTGAAGTGTATTGGTTCGGAGTCACCTAGTGCAG” the binding signal was 65000 fluorescence intensity (a.u.). “TGGAATGATGTGATGGAAAAGTTGAAAGTTTGTGTGTGTACGGAGTCACCTAGTGCAG” was tested, and the binding signal was 5390 fluorescence intensity (a.u.). With “GATGATGTGACTGAAAAGTTGTATGTGTATGACATATTGACGGAGTCACCTAGTGCAG” the binding signal was 11500 fluorescence intensity (a.u.). “GCTATTAGATTGACTATATATGAATTGGAGCTAGTAGTTGCGGAGTCACCTAGTGCAG” was tested, and the binding signal was 42900 fluorescence intensity (a.u.). “CCTGATTGGTTGTATTGCTTGAAGTAGACTATTGAGATTGCGGAGTCACCTAGTGCAG” was tested, and the binding signal was 60200 fluorescence intensity (a.u.). For “ATATGATAGAAAAGTTGTGTATGTATGAAATGTTTGATGTCGGAGTCACCTAGTGCAG”, the binding signal was 9060 fluorescence intensity (a.u.).

Source: PMC7819943, “Rice protein-binding microarrays: a tool to detect cis-acting elements near promoter regions in rice”
